# According to PubChem BioAssay (Tox21):
# Several values for one entry are separate records, joined by “and”; a condition that tells them apart may be missing. Identical values can stand only once. Inconclusive results are not listed. A call without a number means that no potency is given here. A structure can be active in one record and inactive in another. Activity calls are given as the source filed them. Calls come from the whole dose curve; as a rule, active = well fitted curve in the direction sought with a large enough effect in the repeat runs; inconclusive = weak or mixed curves; inactive = no such curve, though single readings can be large; an effect the other way counts as inactive or inconclusive.
# Legend:
# [1] = A CellTox Green Cytotoxicity Assay to monitor cytotoxicity in HEK293 cells - 40 hour (AID 1224871); note: nearly all actives have a fitted effect of over 45% in size; note: potency is the fitted concentration of half-maximal effect
# Outline: (§1)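 Nonlytic real-time cytotoxicity: HEK293 + CellTox Green reagent plated, 5 h preincubation, pintool compound addition (23 nL in DMSO), 37 C for 40 h, fluorescence measured at successive time points.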
# [2] = qHTS RealTime-Glo MT Cell Viability Assay in HEK293 cells - 16 hour (AID 1224872); note: nearly all actives have a fitted effect of over 50% in size; note: potency is the fitted concentration of half-maximal effect
# Outline: (§2)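 Viability tracked continuously by luminescence as live cells reduce a prosubstrate for NanoLuc; HEK293 cells preincubated 5 h, compound-treated at 37 C, and read at 0, 8, 16, 24, 32 and 40 h.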
# [3] = qHTS RealTime-Glo MT Cell Viability Assay in HEK293 cells - 40 hour (AID 1224874); conditions: RealTime-Glo luminescence; max response: stronger effect = lower value; note: nearly all actives have a fitted effect of over 50% in size; note: potency is the fitted concentration of half-maximal effect
# Outline: (§3)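 Cells were seeded together with NanoLuc luciferase and a prosubstrate that viable cells reduce to a luciferase substrate. After a 5 h incubation at 37 C/5% CO2, compounds were added and luminescence was measured repeatedly during 40 h of treatment.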
# [4] = A CellTox Green Cytotoxicity Assay to monitor cytotoxicity in HEK293 cells - 24 hour (AID 1224875); note: series mostly up to about 77 µM; nearly all actives have a fitted effect of over 45% in size
# Outline: as §1
# [5] = A CellTox Green Cytotoxicity Assay to monitor cytotoxicity in HepG2 cells - 16 hour (AID 1224876); note: nearly all actives have a fitted effect of over 45% in size; note: potency is the fitted concentration of half-maximal effect
# Outline: (§4)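 Read-out is fluorescence of a cyanine dye excluded from live cells that stains DNA of dead HepG2 cells, with signal proportional to cytotoxicity. Plates were read at 0, 8, 16, 24, 32 and 40 h after compound addition.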
# [6] = qHTS RealTime-Glo MT Cell Viability Assay in HepG2 cells - 32 hour (AID 1224877); note: nearly all actives have a fitted effect of over 55% in size
# Outline: (§5)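 Viability was tracked continuously by NanoLuc luminescence from prosubstrate reduced by living HepG2 cells, at successive time points over 40 h of compound exposure. Cells with reagent were preincubated 5 h at 37 °C before compound addition.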
# [7] = A CellTox Green Cytotoxicity Assay to monitor cytotoxicity in HepG2 cells - 24 hour (AID 1224878); note: nearly all actives have a fitted effect of over 45% in size; note: potency is the fitted concentration of half-maximal effect
# Outline: as §4
# [8] = A CellTox Green Cytotoxicity Assay to monitor cytotoxicity in HepG2 cells - 40 hour (AID 1224879); note: nearly all actives have a fitted effect of over 40% in size; note: potency is the fitted concentration of half-maximal effect
# Outline: as §4
# [9] = qHTS RealTime-Glo MT Cell Viability Assay in HEK293 cells - 0 hour (AID 1224880)
# Outline: as §3
# [10] = A CellTox Green Cytotoxicity Assay to monitor cytotoxicity in HEK293 cells - 32 hour (AID 1224881); note: nearly all actives have a fitted effect of over 40% in size; note: potency is the fitted concentration of half-maximal effect
# Outline: as §1
# [11] = A CellTox Green Cytotoxicity Assay to monitor cytotoxicity in HepG2 cells - 0 hour (AID 1224882); note: nearly all actives have a fitted effect of over 35% in size
# Outline: as §4
# [12] = A CellTox Green Cytotoxicity Assay to monitor cytotoxicity in HepG2 cells - 32 hour (AID 1224883); note: nearly all actives have a fitted effect of over 50% in size; note: potency is the fitted concentration of half-maximal effect
# Outline: as §4
# [13] = A CellTox Green Cytotoxicity Assay to monitor cytotoxicity in HEK293 cells - 8 hour (AID 1224884); note: nearly all actives have a fitted effect of over 35% in size; note: potency is the fitted concentration of half-maximal effect
# Outline: as §1
# [14] = qHTS RealTime-Glo MT Cell Viability Assay in HepG2 cells - 16 hour (AID 1224885); note: nearly all actives have a fitted effect of over 50% in size
# Outline: as §5
# [15] = qHTS RealTime-Glo MT Cell Viability Assay in HEK293 cells - 8 hour (AID 1224887); note: nearly all actives have a fitted effect of over 50% in size; note: potency is the fitted concentration of half-maximal effect
# Outline: as §3
# [16] = A CellTox Green Cytotoxicity Assay to monitor cytotoxicity in HEK293 cells - 16 hour (AID 1224888); note: nearly all actives have a fitted effect of over 35% in size
# Outline: as §1
# [17] = qHTS RealTime-Glo MT Cell Viability Assay in HepG2 cells - 0 hour (AID 1224889); note: nearly all actives have a fitted effect of over 50% in size
# Outline: as §5
# [18] = A CellTox Green Cytotoxicity Assay to monitor cytotoxicity in HepG2 cells - 8 hour (AID 1224890); note: nearly all actives have a fitted effect of over 45% in size
# Outline: as §4
# [19] = qHTS RealTime-Glo MT Cell Viability Assay in HepG2 cells - 8 hour (AID 1224873); note: nearly all actives have a fitted effect of over 55% in size
# Outline: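 HepG2 cells (600/well) mixed with RealTime-Glo MT reagent, settled 5 h at 37 C/5% CO2 before compound addition. Nonlytic NanoLuc luminescence from viable-cell prosubstrate reduction read repeatedly during 40 h treatment at 37 C.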
# [20] = qHTS RealTime-Glo MT Cell Viability Assay in HEK293 cells - 24 hour (AID 1224886); note: nearly all actives have a fitted effect of over 50% in size; note: potency is the fitted concentration of half-maximal effect
# Outline: as §2
smiles,measurement,setting,value
CC(C)CCCCCCCOC(=O)c1ccccc1C(=O)OCCCCCCCC(C)C,Potency,[1],inactive
same,Potency,[2],inactive
same,max response,[3],11.2% (inactive)
same,Potency,[4],inactive
same,Potency,[5],inactive
same,Potency,[6],inactive
same,Potency,[7],inactive
same,Potency,[8],inactive
same,outcome,[9],inactive
same,Potency,[10],inactive
same,Potency,[11],inactive
same,Potency,[12],inactive
same,Potency,[13],inactive
same,Potency,[14],inactive
same,Potency,[15],inactive
same,Potency,[16],inactive
same,outcome,[17],inactive
same,Potency,[18],inactive
Nc1ccccc1C(=O)OCCc1ccccc1,Potency,[1],21.9 µM (active)
same,Potency,[2],24.5 µM (active)
same,Potency,[19],inactive
same,Potency,[3],24.5 µM (active)
same,Potency,[5],21.9 µM (active)
same,Potency,[6],inactive
same,Potency,[7],21.9 µM (active)
same,Potency,[8],21.9 µM (active)
same,outcome,[9],inactive
same,Potency,[10],21.9 µM (active)
same,Potency,[11],inactive
same,Potency,[12],21.9 µM (active)
same,Potency,[13],inactive and 34.7 µM (active)
same,Potency,[14],inactive
same,Potency,[15],21.9 µM (active)
same,outcome,[17],inactive
CCOP(=O)(SC(C)CC)N1CCSC1=O (configuration not stated),Potency,[1],inactive
same,Potency,[2],inactive
same,max response,[3],15% (inactive)
same,Potency,[4],inactive
same,Potency,[5],inactive
same,Potency,[6],inactive
same,Potency,[7],inactive
same,Potency,[8],inactive
same,outcome,[9],inactive
same,Potency,[10],inactive
same,Potency,[11],inactive
same,Potency,[12],inactive
same,Potency,[13],inactive
same,Potency,[14],inactive
same,Potency,[20],inactive
same,Potency,[16],inactive
same,outcome,[17],inactive
same,Potency,[18],inactive
O=C1NC(=O)C(=O)C(=O)N1,Potency,[1],inactive
same,Potency,[2],inactive
same,max response,[3],6.33% (inactive)
same,Potency,[4],inactive
same,Potency,[5],inactive
same,Potency,[6],inactive
same,Potency,[7],inactive
same,Potency,[8],inactive
same,outcome,[9],inactive
same,Potency,[10],inactive
same,Potency,[11],inactive
same,Potency,[12],inactive
same,Potency,[13],inactive
same,Potency,[14],inactive
same,Potency,[20],inactive
same,Potency,[15],inactive
same,Potency,[16],inactive
same,outcome,[17],inactive
Nc1ccccc1C(=O)OCC(O)CO (configuration not stated),Potency,[1],inactive
same,Potency,[2],inactive
same,max response,[3],9.15% (inactive)
same,Potency,[4],inactive
same,Potency,[5],inactive
same,Potency,[6],inactive
same,Potency,[7],inactive
same,Potency,[8],inactive
same,outcome,[9],inactive
same,Potency,[10],inactive
same,Potency,[11],inactive
same,Potency,[12],inactive
same,Potency,[13],inactive
same,Potency,[14],inactive
same,Potency,[20],inactive
same,Potency,[15],inactive
same,Potency,[16],inactive
same,Potency,[18],inactive
C[C@H]1O[C@H](OC2[C@@H](O)[C@@H](O)C(O)[C@H](O)[C@H]2O)[C@@H](N)C[C@@H]1N=C(N)C(=O)O (some centres not stated),Potency,[1],inactive
same,Potency,[2],inactive
same,max response,[3],5.07% (inactive)
same,Potency,[4],inactive
same,Potency,[5],inactive
same,Potency,[6],inactive
same,Potency,[7],inactive
same,Potency,[8],inactive
same,outcome,[9],inactive
same,Potency,[10],inactive
same,Potency,[11],inactive
same,Potency,[12],inactive
same,Potency,[13],inactive
same,Potency,[14],inactive
same,Potency,[20],inactive
same,Potency,[15],inactive
same,Potency,[16],inactive
same,outcome,[17],inactive
same,Potency,[18],inactive
O=P(OCC(Br)CBr)(OCC(Br)CBr)OCC(Br)CBr (configuration not stated),Potency,[1],inactive
same,Potency,[2],22.2 µM (active)
same,Potency,[3],27.9 µM (active)
same,Potency,[4],inactive
same,Potency,[5],inactive
same,Potency,[6],inactive
same,Potency,[7],inactive
same,Potency,[8],inactive
same,outcome,[9],inactive
same,Potency,[10],inactive
same,Potency,[11],inactive
same,Potency,[12],inactive
same,Potency,[13],inactive
same,Potency,[14],inactive
same,Potency,[20],27.9 µM (active)
same,Potency,[16],inactive
same,outcome,[17],inactive
same,Potency,[18],inactive
O=C(Cc1ccccc1)c1ccccc1,Potency,[1],inactive
same,Potency,[2],inactive
same,max response,[3],4.41% (inactive)
same,Potency,[4],inactive
same,Potency,[5],inactive
same,Potency,[6],inactive
same,Potency,[7],inactive
same,Potency,[8],inactive
same,outcome,[9],inactive
same,Potency,[10],inactive
same,Potency,[11],inactive
same,Potency,[12],inactive
same,Potency,[14],inactive
same,Potency,[20],inactive
same,Potency,[15],inactive
same,Potency,[16],inactive
same,outcome,[17],inactive
Cc1cnc(C2=NC(C)(C(C)C)C(=O)N2)c(C(=O)O)c1 (configuration not stated),Potency,[1],inactive
same,Potency,[2],inactive
same,max response,[3],12.6% (inactive)
same,Potency,[4],inactive
same,Potency,[5],inactive
same,Potency,[6],inactive
same,Potency,[7],inactive
same,Potency,[8],inactive
same,outcome,[9],inactive
same,Potency,[10],inactive
same,Potency,[11],inactive
same,Potency,[12],inactive
same,Potency,[13],inactive
same,Potency,[14],inactive
same,Potency,[20],inactive
same,Potency,[16],inactive
same,outcome,[17],inactive
same,Potency,[18],inactive
C1CCNCC1,Potency,[1],inactive
same,Potency,[2],inactive
same,max response,[3],0.2% (inactive)
same,Potency,[4],inactive
same,Potency,[5],inactive
same,Potency,[6],inactive
same,Potency,[7],inactive
same,Potency,[8],inactive
same,outcome,[9],inactive
same,Potency,[10],inactive
same,Potency,[11],inactive
same,Potency,[12],inactive
same,Potency,[13],inactive
same,Potency,[14],inactive
same,Potency,[20],inactive
same,Potency,[15],inactive
same,Potency,[16],inactive
same,outcome,[17],inactive
CCC1(CC)C(=O)NC(=O)NC1=O,Potency,[1],inactive
same,Potency,[2],inactive
same,Potency,[19],inactive
same,max response,[3],0.988% (inactive)
same,Potency,[4],inactive
same,Potency,[5],inactive
same,Potency,[6],inactive
same,outcome,[9],inactive
same,Potency,[10],inactive
same,Potency,[11],inactive
same,Potency,[13],inactive
same,Potency,[14],inactive
same,Potency,[20],inactive
same,Potency,[15],inactive
same,Potency,[16],inactive
same,outcome,[17],inactive
same,Potency,[18],inactive
C[N+](C)(C)CCOC(=O)C(O)(c1ccccc1)c1ccccc1,Potency,[1],inactive
same,Potency,[2],inactive
same,Potency,[19],inactive
same,max response,[3],0.291% (inactive)
same,Potency,[4],inactive
same,Potency,[5],inactive
same,Potency,[7],inactive
same,Potency,[8],inactive
same,outcome,[9],inactive
same,Potency,[10],inactive
same,Potency,[11],inactive
same,Potency,[12],inactive
same,Potency,[13],inactive
same,Potency,[14],inactive
same,Potency,[20],inactive
same,Potency,[16],inactive
same,Potency,[18],inactive
